Records with an inconclusive call do not appear. The source made the active and inactive calls.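 How the source made its calls, unless noted: active means compounds whose dose series gives a full or clear partial fitted curve of increased nuclear translocation; inconclusive means weak partial curve or effect only at the top dose; inactive means no dose-dependent translocation response.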
Tested on: not listed separately
Experiment: Stat Signaling Pathway (AID 446; active means well fitted curve in either direction with a large enough effect, not every such curve was filed as active;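 further: ME-180 cervical cancer cells given 40 pM IL-6 alongside compound; SIE-controlled beta-lactamase reporter measured as 460/530 nm FRET emission ratio; on the % scale 0 is the no-effect control and ±100 the full control effect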)
Conditions: ME-180 SIE beta-lactamase reporter, IL-6 stimulated, 5 h; at 17.2 µM (top of the series) unless noted
Outline: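 ME-180 cells carrying a SIE-driven beta-lactamase reporter are stimulated with 40 pM IL-6 for 5 h at 37C in the presence of compound. The 460/530 nm FRET substrate ratio is read after 2.5 h at RT. Data are normalised to 300 pM IL-6 and to 125 nM JAK inhibitor controls.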

activity, negative = inhibition, inactive:
CCNc1nc(NC(C)C)nc(N(C#N)C(C)C(=O)N(C)C)n1 (stereo not drawn) 0.0609%
O=C(C/C(=N/O)c1ccccc1O)C(F)F 3.52%
N#Cc1nc(COc2ccccc2F)oc1NCCCn1ccnc1 5.2%
CCOc1ccc(C2CC(c3ccccc3)Nc3nc(N)nn32)cc1 (stereo not drawn) -1.31%
CCc1nc2c(sc3nc(N4CCOCC4)c4c(c32)CC(C)(C)OC4)c(=O)o1 -6.95%
CCn1nnc(C(=O)O)c1C(=O)O 1.11%
CCOC(=O)c1ccc(NC(=O)CCC(CC)C(=O)O)cc1 (stereo not drawn) 3.77%
CN1CCN(Cc2c(O)ccc3c(-c4ccccc4)cc(=O)oc23)CC1 -7.33%
CCCCOc1ccc(C(=O)NCC(=O)NCC(=O)OCC)cc1 -5.03%
CC1(C)Cc2c(c(N3CCOCC3)nc3snc(Br)c23)CO1 13.2%
CC(Sc1nc(N2CCCCC2)c2c(c1C#N)CCCC2)C(=O)O (stereo not drawn) -20.5%
COc1ccc(OC)c(NC(=O)CSc2nnc(-c3ccco3)n2-c2ccc(C(=O)O)cc2)c1 -4.38%
Cn1c(=O)[nH]c(=O)c2c1nc(Br)n2CCSc1ncccn1 4.76%
CCOc1cc(C2Nc3ccccc3C(=O)N2c2ccccc2OC)ccc1O (stereo not drawn) 5.03%
CCCOc1ccc(/C(O)=C2/C(=O)C(=O)N(CCCn3ccnc3)C2c2cccs2)cc1 (stereo not drawn) 6%
Cc1cc(N2C(=O)C(=O)/C(=C(/O)c3ccccc3)C2c2cccs2)no1 (stereo not drawn) -21%
COc1ccc(/C=N/n2cncn2)cc1COc1ccc(NC(C)=O)cc1 -3.18%
COc1ccc(/C(O)=C2/C(=O)C(=O)N(CCCN(C)C)C2c2ccc(C)o2)cc1Cl (stereo not drawn) 3.77%
Cc1ccc(C(=O)C2=C(O)C(=O)N(c3ncccn3)C2c2cccc(Cl)c2)o1 (stereo not drawn) -7.64%
CCOc1ccc(/C(O)=C2/C(=O)C(=O)N(c3nc(C)c(C)s3)C2c2ccco2)cc1 (stereo not drawn) -19%
COc1cccc(NC(=O)c2cc(C(=O)Nc3cccc(OC)c3)n(C)n2)c1 -3.92%
O=C(CSc1nnc(-c2ccccc2)c(-c2ccccc2)n1)N1CCOCC1 8.97%
CCCCCOc1ccccc1C(=O)NCCCC(=O)O 1.72%
CC(=O)[C@@]1(O)CC[C@H]2[C@@H]3CCC4=CC(=O)CC[C@]4(C)[C@H]3[C@@H](O)C[C@@]21C 4.29%
CCCCC(=O)NC(Nc1ccc(C)cn1)(C(=O)OCC)C(F)(F)F (stereo not drawn) -20.4%
CCCCOc1ccc(C(=O)N2CCCC2C(=O)O)cc1 (stereo not drawn) 9.6%
Cc1ccc(C(=O)/C=C/Nc2ccccn2)cc1 -4.63%
COc1ccc(C2CC(c3ccccc3)Nc3nc(N)nn32)cc1 (stereo not drawn) 1.39%
O=C(CCC(=O)CCN1CCCCC1)CCN1CCCCC1 1.96%
COc1ccc(OC)c(C2/C(=C(\O)c3ccc4c(c3)OCCO4)C(=O)C(=O)N2CCCN(C)C)c1 (stereo not drawn) -7.15%
CC(C)C1C(C#N)=C(N)Oc2n[nH]c(C(C)(C)C)c21 (stereo not drawn) -18.4%
COc1ccc2cnn(-c3ccccc3C)c(=O)c2c1OC 24.1%
Cc1ccc(C2C(C(=O)c3cc4ccccc4o3)=C(O)C(=O)N2CCN(C)C)o1 (stereo not drawn) -0.311%
COc1ccc(NC(=O)Nc2cccc(C(=O)N3CCOCC3)c2)cc1OC 0.00442%
c1cncc(-c2nnc3sc(-c4ccco4)nn23)c1 -6.03%
COc1ccc(-n2ncc3c(NCCCn4ccnc4)ncnc32)cc1 -5.95%
CN=C1c2cc3c(Br)c(OC)ccc3n2CCN1C 6.11%
CN1CCN(/C=N/c2sc3c(c2C#N)CCCCC3)CC1 -3.82%
Cc1ccc(C2C(C(=O)c3cc4ccccc4o3)=C(O)C(=O)N2CCCN(C)C)cc1 (stereo not drawn) 1.75%

Biological target: Glucocorticoid receptor (Homo sapiens) (UniProt P04150)
Sequence (P04150 whole entry, looked up): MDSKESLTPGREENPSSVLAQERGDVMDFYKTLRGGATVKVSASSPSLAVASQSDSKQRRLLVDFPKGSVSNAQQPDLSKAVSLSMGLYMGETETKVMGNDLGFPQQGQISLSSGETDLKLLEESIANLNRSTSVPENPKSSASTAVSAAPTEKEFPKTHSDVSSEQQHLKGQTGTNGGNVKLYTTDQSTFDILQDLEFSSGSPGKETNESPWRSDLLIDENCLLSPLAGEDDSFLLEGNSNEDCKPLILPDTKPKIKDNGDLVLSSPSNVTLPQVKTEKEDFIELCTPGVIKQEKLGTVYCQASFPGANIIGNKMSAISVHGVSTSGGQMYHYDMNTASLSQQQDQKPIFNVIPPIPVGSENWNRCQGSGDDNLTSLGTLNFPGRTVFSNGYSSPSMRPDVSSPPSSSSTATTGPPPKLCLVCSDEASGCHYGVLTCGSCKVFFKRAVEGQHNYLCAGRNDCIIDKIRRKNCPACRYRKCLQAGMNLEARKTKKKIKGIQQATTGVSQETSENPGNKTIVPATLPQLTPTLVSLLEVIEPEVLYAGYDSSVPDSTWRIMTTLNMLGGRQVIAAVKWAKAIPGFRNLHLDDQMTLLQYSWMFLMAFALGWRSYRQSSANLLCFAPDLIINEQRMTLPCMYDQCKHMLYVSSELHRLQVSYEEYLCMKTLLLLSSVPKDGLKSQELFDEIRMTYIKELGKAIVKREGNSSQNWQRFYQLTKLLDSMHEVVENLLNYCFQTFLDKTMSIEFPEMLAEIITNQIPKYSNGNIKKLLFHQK
Experiment: GR-GFP Redistribution (AID 450); further: potency means the concentration at half of the fitted maximal effect
Conditions: U2OS GR-GFP nuclear translocation, laser cytometry, 2 h; series mostly up to 20.6 µM

Potency, inactive:
CCNc1nc(NC(C)C)nc(N(C#N)C(C)C(=O)N(C)C)n1 (stereo not drawn) > 20.6 µM
O=C(C/C(=N/O)c1ccccc1O)C(F)F > 20.6 µM
N#Cc1nc(COc2ccccc2F)oc1NCCCn1ccnc1 > 20.6 µM
CCOc1ccc(C2CC(c3ccccc3)Nc3nc(N)nn32)cc1 (stereo not drawn) > 20.6 µM
CCc1nc2c(sc3nc(N4CCOCC4)c4c(c32)CC(C)(C)OC4)c(=O)o1 > 20.6 µM
CCn1nnc(C(=O)O)c1C(=O)O > 20.6 µM
CCOC(=O)c1ccc(NC(=O)CCC(CC)C(=O)O)cc1 (stereo not drawn) > 20.6 µM
CN1CCN(Cc2c(O)ccc3c(-c4ccccc4)cc(=O)oc23)CC1 > 20.6 µM
CCCCOc1ccc(C(=O)NCC(=O)NCC(=O)OCC)cc1 > 20.6 µM
CC1(C)Cc2c(c(N3CCOCC3)nc3snc(Br)c23)CO1 > 20.6 µM
CC(Sc1nc(N2CCCCC2)c2c(c1C#N)CCCC2)C(=O)O (stereo not drawn) > 20.6 µM
COc1ccc(OC)c(NC(=O)CSc2nnc(-c3ccco3)n2-c2ccc(C(=O)O)cc2)c1 > 20.6 µM
Cn1c(=O)[nH]c(=O)c2c1nc(Br)n2CCSc1ncccn1 > 20.6 µM
CCOc1cc(C2Nc3ccccc3C(=O)N2c2ccccc2OC)ccc1O (stereo not drawn) > 20.6 µM
CCCOc1ccc(/C(O)=C2/C(=O)C(=O)N(CCCn3ccnc3)C2c2cccs2)cc1 (stereo not drawn) > 20.6 µM
Cc1cc(N2C(=O)C(=O)/C(=C(/O)c3ccccc3)C2c2cccs2)no1 (stereo not drawn) > 20.6 µM
COc1ccc(/C=N/n2cncn2)cc1COc1ccc(NC(C)=O)cc1 > 20.6 µM
COc1ccc(/C(O)=C2/C(=O)C(=O)N(CCCN(C)C)C2c2ccc(C)o2)cc1Cl (stereo not drawn) > 20.6 µM
Cc1ccc(C(=O)C2=C(O)C(=O)N(c3ncccn3)C2c2cccc(Cl)c2)o1 (stereo not drawn) > 20.6 µM
CCOc1ccc(/C(O)=C2/C(=O)C(=O)N(c3nc(C)c(C)s3)C2c2ccco2)cc1 (stereo not drawn) > 20.6 µM
COc1cccc(NC(=O)c2cc(C(=O)Nc3cccc(OC)c3)n(C)n2)c1 > 20.6 µM
O=C(CSc1nnc(-c2ccccc2)c(-c2ccccc2)n1)N1CCOCC1 > 20.6 µM
CCCCCOc1ccccc1C(=O)NCCCC(=O)O > 20.6 µM
CCCCC(=O)NC(Nc1ccc(C)cn1)(C(=O)OCC)C(F)(F)F (stereo not drawn) > 20.6 µM
CCCCOc1ccc(C(=O)N2CCCC2C(=O)O)cc1 (stereo not drawn) > 20.6 µM
Cc1ccc(C(=O)/C=C/Nc2ccccn2)cc1 > 20.6 µM
COc1ccc(C2CC(c3ccccc3)Nc3nc(N)nn32)cc1 (stereo not drawn) > 20.6 µM
O=C(CCC(=O)CCN1CCCCC1)CCN1CCCCC1 > 20.6 µM
COc1ccc(OC)c(C2/C(=C(\O)c3ccc4c(c3)OCCO4)C(=O)C(=O)N2CCCN(C)C)c1 (stereo not drawn) > 20.6 µM
CC(C)C1C(C#N)=C(N)Oc2n[nH]c(C(C)(C)C)c21 (stereo not drawn) > 20.6 µM
COc1ccc2cnn(-c3ccccc3C)c(=O)c2c1OC > 20.6 µM
Cc1ccc(C2C(C(=O)c3cc4ccccc4o3)=C(O)C(=O)N2CCN(C)C)o1 (stereo not drawn) > 20.6 µM
COc1ccc(NC(=O)Nc2cccc(C(=O)N3CCOCC3)c2)cc1OC > 20.6 µM
c1cncc(-c2nnc3sc(-c4ccco4)nn23)c1 > 20.6 µM
COc1ccc(-n2ncc3c(NCCCn4ccnc4)ncnc32)cc1 > 20.6 µM
CN=C1c2cc3c(Br)c(OC)ccc3n2CCN1C > 20.6 µM
CN1CCN(/C=N/c2sc3c(c2C#N)CCCCC3)CC1 > 20.6 µM
Cc1ccc(C2C(C(=O)c3cc4ccccc4o3)=C(O)C(=O)N2CCCN(C)C)cc1 (stereo not drawn) > 20.6 µM

Potency, active:
CC(=O)[C@@]1(O)CC[C@H]2[C@@H]3CCC4=CC(=O)CC[C@]4(C)[C@H]3[C@@H](O)C[C@@]21C 0.0133 µM
